Measured values published in the supplement of paper PMC10849652.
About 8,800 targets were measured; listed, in parts, are those with a hit and a random draw of the rest. About 0.5% of all pairs of compound and target were hits. A number with no mark means an inactive call.

Key:
Assay in all cases: log2 fold change, soluble protein after heating vs DMSO (PISA); higher = thermal stabilisation; K562 lysate, 10 uM; active = over 0.2 and 3.5 SD of the protein, either way, in both replicates (recomputed)
vemurafenib = compound: CCCS(=O)(=O)Nc1ccc(F)c(C(=O)c2c[nH]c3ncc(-c4ccc(Cl)cc4)cc23)c1F [vemurafenib]
Method in brief: (§1)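 Dounce homogenisation of K562 pellets in PBS pH 7.4 with 1 mM MgCl2 produced a crude extract, used at 1 mg/mL protein. Exposure to 10 μM compound lasted 30 min, and aliquots were then heated for 3 min across 48°C-58°C, pooled and brought to 0.5% NP-40 at 4°C. The supernatant after 21,000xg for 90 min was quantified by TMTpro 16plex LC-MS/MS with channel sums equalised. Duplicate values are given as log-two fold change in thermal stability relative to solvent controls.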

[1] = compound: CCCS(=O)(=O)Nc1ccc(F)c(C(=O)c2c[nH]c3ncc(Cl)cc23)c1F
Method in brief: as §1

barasertib = compound: CCN(CCCOc1ccc2c(Nc3cc(CC(=O)Nc4cccc(F)c4)[nH]n3)ncnc2c1)CCOP(=O)(O)O [barasertib]
Method in brief: as §1

[2] = compound: CC[C@@H]1C(=O)N(C)c2cnc(Nc3ccc(C(=O)NC4CCN(C)CC4)cc3OC)nc2N1C1CCCC1
Method in brief: as §1

volasertib = compound: CC[C@@H]1C(=O)N(C)c2cnc(Nc3ccc(C(=O)N[C@H]4CC[C@H](N5CCN(CC6CC6)CC5)CC4)cc3OC)nc2N1C(C)C [volasertib]
Method in brief: as §1

[3] = compound: CCn1c(C(=O)N(C2CC2)C2CC2)cc2c3c(ncn3C)c(Nc3cc(C)n(C)n3)nc21
Method in brief: as §1

[4] = compound: CCn1cc(-c2ccnc3[nH]c(-c4cccc(CN(C)C)c4)cc23)c(-c2ccc(NC(=O)N(C)C)cc2)n1
Method in brief: as §1

[5] = compound: CN1CCC(CNc2ccc3ncc(-c4cccc(OC(F)(F)F)c4)n3n2)CC1
Method in brief: as §1

saracatinib = compound: CN1CCN(CCOc2cc(OC3CCOCC3)c3c(Nc4c(Cl)ccc5c4OCO5)ncnc3c2)CC1 [saracatinib]
Method in brief: as §1

sotrastaurin = compound: CN1CCN(c2nc(C3=C(c4c[nH]c5ccccc45)C(=O)NC3=O)c3ccccc3n2)CC1 [sotrastaurin]
Method in brief: as §1

UniProt Q8N7R7, sequence (Q8N7R7 whole entry, looked up): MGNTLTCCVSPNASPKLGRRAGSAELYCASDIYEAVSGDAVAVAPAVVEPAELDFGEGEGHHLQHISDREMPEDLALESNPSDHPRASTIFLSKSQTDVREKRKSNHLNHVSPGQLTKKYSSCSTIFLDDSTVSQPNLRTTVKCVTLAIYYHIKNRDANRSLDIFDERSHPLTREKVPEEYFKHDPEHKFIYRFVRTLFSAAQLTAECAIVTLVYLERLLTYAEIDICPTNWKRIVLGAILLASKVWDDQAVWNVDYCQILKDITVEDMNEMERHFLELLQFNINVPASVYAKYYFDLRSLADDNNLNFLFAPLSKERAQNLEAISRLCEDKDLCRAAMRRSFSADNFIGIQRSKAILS
UniProt O75419, sequence (O75419 whole entry, looked up): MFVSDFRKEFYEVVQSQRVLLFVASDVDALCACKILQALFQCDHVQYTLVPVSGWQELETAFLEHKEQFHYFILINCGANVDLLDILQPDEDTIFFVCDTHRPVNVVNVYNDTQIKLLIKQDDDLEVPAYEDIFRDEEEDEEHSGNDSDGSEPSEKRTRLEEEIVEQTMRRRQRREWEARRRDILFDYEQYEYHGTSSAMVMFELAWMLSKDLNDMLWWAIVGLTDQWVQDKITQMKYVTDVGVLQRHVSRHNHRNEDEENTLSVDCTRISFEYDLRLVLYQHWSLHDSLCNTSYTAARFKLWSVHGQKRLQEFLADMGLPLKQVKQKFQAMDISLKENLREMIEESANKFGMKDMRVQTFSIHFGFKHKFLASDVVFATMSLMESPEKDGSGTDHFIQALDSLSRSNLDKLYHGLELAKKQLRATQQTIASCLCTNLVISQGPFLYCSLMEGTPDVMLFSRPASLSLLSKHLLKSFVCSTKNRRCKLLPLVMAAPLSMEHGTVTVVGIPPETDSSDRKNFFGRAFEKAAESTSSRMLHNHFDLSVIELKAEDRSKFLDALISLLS
UniProt Q96B23, sequence (Q96B23 whole entry, looked up): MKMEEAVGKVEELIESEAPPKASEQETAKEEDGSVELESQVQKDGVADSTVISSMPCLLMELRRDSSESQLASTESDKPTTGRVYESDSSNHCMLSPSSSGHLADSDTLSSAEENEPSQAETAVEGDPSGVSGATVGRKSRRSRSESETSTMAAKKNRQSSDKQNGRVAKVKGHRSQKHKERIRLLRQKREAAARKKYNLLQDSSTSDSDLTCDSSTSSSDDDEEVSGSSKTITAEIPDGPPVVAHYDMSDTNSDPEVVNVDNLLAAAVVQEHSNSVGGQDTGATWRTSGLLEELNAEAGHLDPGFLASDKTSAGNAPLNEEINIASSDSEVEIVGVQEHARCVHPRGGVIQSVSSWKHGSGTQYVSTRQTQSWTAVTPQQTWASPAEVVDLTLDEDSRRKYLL
UniProt P15313, sequence (P15313 whole entry, looked up): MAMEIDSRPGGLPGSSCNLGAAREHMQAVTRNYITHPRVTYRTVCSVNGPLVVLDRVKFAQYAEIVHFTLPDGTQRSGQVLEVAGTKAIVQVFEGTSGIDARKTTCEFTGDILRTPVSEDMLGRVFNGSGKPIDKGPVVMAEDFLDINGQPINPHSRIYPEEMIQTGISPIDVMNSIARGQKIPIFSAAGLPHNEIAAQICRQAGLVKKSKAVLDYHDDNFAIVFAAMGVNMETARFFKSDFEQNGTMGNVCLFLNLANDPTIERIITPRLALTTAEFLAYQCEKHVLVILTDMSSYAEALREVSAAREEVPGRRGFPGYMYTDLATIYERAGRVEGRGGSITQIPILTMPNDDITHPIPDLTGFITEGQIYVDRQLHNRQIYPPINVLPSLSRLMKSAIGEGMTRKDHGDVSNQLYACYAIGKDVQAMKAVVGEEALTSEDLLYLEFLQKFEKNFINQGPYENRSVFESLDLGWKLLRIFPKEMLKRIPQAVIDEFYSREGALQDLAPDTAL
UniProt Q9NW68, sequence (Q9NW68 whole entry, looked up): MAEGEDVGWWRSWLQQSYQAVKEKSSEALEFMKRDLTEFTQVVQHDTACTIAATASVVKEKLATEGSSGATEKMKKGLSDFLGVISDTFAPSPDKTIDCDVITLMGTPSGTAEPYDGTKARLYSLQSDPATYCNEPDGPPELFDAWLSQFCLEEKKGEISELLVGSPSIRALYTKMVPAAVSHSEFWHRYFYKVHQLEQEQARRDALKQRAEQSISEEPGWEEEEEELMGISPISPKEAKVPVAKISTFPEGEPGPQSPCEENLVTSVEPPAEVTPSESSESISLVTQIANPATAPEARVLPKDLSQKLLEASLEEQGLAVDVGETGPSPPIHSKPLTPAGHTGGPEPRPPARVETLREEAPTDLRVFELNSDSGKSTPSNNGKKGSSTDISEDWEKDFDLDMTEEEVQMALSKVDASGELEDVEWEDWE
UniProt Q9H3Q1, sequence (Q9H3Q1 whole entry, looked up): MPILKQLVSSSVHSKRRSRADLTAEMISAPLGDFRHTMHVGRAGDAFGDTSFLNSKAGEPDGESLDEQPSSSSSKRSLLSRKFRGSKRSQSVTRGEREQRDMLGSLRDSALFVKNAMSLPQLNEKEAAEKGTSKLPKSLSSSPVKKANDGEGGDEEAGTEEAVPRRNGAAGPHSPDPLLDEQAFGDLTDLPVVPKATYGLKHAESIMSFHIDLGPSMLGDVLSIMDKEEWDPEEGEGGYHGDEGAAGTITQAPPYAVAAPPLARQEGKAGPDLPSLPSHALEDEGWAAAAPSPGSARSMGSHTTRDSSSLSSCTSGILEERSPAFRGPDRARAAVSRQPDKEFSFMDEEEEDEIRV
UniProt P21127, sequence (P21127 whole entry, looked up): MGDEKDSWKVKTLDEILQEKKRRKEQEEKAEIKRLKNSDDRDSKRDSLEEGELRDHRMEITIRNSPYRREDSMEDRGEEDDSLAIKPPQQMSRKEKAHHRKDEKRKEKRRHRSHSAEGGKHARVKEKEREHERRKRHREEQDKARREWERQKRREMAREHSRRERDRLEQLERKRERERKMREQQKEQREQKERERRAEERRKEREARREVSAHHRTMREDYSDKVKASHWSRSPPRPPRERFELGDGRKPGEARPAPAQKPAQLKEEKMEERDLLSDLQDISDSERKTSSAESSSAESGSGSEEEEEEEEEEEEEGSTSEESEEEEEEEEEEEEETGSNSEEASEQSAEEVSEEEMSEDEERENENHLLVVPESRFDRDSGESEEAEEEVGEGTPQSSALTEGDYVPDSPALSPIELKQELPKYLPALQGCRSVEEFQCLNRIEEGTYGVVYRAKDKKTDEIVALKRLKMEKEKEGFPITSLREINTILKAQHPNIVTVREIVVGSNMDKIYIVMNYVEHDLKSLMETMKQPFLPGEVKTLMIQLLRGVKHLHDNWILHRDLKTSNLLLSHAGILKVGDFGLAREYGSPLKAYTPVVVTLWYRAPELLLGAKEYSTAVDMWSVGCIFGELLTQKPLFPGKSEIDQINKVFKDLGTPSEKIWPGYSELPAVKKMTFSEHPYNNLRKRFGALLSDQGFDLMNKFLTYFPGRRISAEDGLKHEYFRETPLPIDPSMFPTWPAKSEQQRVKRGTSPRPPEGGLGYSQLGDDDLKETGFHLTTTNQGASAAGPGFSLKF
UniProt O00311, sequence (O00311 whole entry, looked up): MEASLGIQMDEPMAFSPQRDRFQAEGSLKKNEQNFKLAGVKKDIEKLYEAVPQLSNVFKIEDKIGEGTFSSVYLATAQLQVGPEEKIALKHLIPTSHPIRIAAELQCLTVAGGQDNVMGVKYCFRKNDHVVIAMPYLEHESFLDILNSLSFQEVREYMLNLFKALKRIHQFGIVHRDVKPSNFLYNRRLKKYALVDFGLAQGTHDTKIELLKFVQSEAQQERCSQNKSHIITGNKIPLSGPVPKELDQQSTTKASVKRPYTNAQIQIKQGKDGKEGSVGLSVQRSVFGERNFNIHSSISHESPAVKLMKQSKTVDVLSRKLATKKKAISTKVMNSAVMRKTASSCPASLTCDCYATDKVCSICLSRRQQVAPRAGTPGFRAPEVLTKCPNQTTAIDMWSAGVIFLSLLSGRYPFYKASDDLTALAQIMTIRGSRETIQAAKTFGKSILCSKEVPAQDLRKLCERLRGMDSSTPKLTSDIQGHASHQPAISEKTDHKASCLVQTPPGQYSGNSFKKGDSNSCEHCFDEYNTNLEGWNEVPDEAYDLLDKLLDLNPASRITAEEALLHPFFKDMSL
UniProt Q9H3K6, sequence (Q9H3K6 whole entry, looked up): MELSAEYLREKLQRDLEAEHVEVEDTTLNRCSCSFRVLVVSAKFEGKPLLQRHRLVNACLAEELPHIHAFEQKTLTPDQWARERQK
UniProt O15155, sequence (O15155 whole entry, looked up): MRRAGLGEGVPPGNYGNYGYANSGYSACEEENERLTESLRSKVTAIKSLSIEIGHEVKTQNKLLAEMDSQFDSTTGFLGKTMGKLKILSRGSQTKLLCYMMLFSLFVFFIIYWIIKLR
UniProt P15056, sequence (P15056 whole entry, looked up): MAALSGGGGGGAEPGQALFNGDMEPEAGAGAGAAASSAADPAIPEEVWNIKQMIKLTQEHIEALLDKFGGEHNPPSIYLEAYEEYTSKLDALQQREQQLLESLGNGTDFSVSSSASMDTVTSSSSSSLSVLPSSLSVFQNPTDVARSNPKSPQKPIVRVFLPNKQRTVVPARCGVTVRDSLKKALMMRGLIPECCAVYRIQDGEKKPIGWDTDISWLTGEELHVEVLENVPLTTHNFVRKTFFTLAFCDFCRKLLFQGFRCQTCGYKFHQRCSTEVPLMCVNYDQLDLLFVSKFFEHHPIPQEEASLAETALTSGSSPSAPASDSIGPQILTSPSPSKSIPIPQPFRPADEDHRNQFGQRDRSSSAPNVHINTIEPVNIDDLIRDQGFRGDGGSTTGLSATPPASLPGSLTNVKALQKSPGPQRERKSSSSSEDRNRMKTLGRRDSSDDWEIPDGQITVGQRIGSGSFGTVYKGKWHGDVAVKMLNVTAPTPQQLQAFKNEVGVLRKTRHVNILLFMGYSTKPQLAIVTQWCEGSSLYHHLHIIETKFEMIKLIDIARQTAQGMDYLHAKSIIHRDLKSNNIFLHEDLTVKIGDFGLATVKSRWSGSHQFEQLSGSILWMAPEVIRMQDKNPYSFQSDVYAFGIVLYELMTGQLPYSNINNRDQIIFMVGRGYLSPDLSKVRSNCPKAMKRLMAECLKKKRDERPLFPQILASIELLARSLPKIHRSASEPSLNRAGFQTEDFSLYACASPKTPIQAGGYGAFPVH

Row | Target | log2 fold change (vemurafenib) | log2 fold change [1] | log2 fold change (barasertib) | log2 fold change [2] | log2 fold change (volasertib) | log2 fold change [3] | log2 fold change [4] | log2 fold change [5] | log2 fold change (saracatinib) | log2 fold change (sotrastaurin)
1 | ATP6V1B1 (UniProt P15313) | -0.009 | -0.013 | -0.012 | 0.016 | 0.03 | 0.006 | -0.288 (active) | 0.158 | -0.006 | 0.006
2 | CCNYL1 (UniProt Q8N7R7) | -0.072 | 0.003 | -0.046 | 0.031 | -0.046 | 0.012 | -0.188 | 0.269 | 0.051 | 0.034
3 | CCNY (UniProt Q8ND76) | -0.011 | 0 | -0.016 | -0.148 | 0.036 | -0.103 | 0.032 | 0.037 | 0.063 | 0.025
4 | BOLA2 (UniProt Q9H3K6) | -0.086 | -0.043 | 0.129 | -0.068 | 0.004 | 0.067 | 0.604 (active) | -0.04 | -0.033 | -0.038
5 | CDK11B (UniProt P21127) | 0.025 | 0.002 | 0.022 | -0.087 | -0.057 | 0.029 | -0.047 | -0.048 | -0.024 | 0.01
6 | BSDC1 (UniProt Q9NW68) | 0.027 | 0.053 | 0.078 | 0.099 | 0.018 | -0.01 | -0.027 | 0.041 | 0.03 | -0.019
7 | BRAF (UniProt P15056) | 1.03 (active) | 0.765 (active) | 0.012 | -0.069 | -0.044 | -0.023 | -0.11 | 0.037 | 0.017 | -0.025
8 | BET1 (UniProt O15155) | 0.107 | -0.012 | 0.028 | -0.019 | 0.032 | -0.021 | 0.044 | -0.009 | 0.031 | -0.033
9 | ATE1 isoform 2 (UniProt O95260) | 0.118 | -0.006 | 0.069 | 0.019 | -0.013 | 0.014 | 0.032 | 0.126 | 0.006 | -0.016
10 | CDC45 isoform 3 (UniProt O75419) | 0.009 | 0.042 | -0.015 | -0.05 | -0.017 | -0.05 | -0.096 | -0.04 | 0.007 | 0.027
11 | C18orf25 isoform 2 (UniProt Q96B23) | -0.01 | 0.027 | -0.034 | 0.067 | -0.021 | -0.047 | -0.234 | 0.037 | -0.037 | –
12 | CDC42EP4 (UniProt Q9H3Q1) | 0.01 | -0.01 | 0.013 | 0.162 | 0.013 | -0.04 | -0.021 | 0.042 | -0.064 | -0.012
13 | CBX5 (UniProt P45973) | 0.028 | 0.026 | -0.025 | 0.018 | 0.016 | -0.073 | -0.215 (active) | 0.066 | 0.001 | 0.016
14 | CHD4 isoform 2 (UniProt Q14839) | 0 | 0.002 | 0.028 | -0.003 | -0.002 | 0.022 | -0.054 | -0.017 | 0.002 | 0.02
15 | CDC7 (UniProt O00311) | 0.065 | 0.073 | -0.005 | 0.039 | -0.097 | -0.003 | -0.01 | -0.073 | 0.004 | 0.036
